Measured values published in PubChem BioAssay (NCATS).
Inconclusive results are not listed. The source made the active and inactive calls. Calls follow the shape of the dose curve; as a rule, active = well fitted inhibition curve with a large enough effect; inconclusive = small, poorly fitted or top-dose-only effect; inactive = flat fitted curve, though single readings scatter.

What was measured:
Test in all cases: qHTS profiling for inhibitors of Plasmodium falciparum proliferation (AID 504749); also: nearly all actives have a fitted effect of over 60% in size
CP192 = conditions: P. falciparum in erythrocytes, SYBR Green DNA, 72 h; series mostly up to 28.7 µM
Method in brief: (§1)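 Quantitative HTS: compounds pinned into medium, infected erythrocytes added (0.3% parasitemia, 2.5% hematocrit), 72 h culture at 37 C under 5% CO2. Saponin/Triton lysis with SYBR Green I, overnight RT, then fluorescence read.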

CP194 = conditions: P. falciparum in erythrocytes, SYBR Green DNA, 72 h; series mostly up to 28.7 µM
Method in brief: as §1

CP201 = conditions: P. falciparum in erythrocytes, SYBR Green DNA, 72 h; series mostly up to 28.7 µM
Method in brief: as §1

CP203 = conditions: P. falciparum in erythrocytes, SYBR Green DNA, 72 h; series mostly up to 28.7 µM
Method in brief: as §1

CP211 = conditions: P. falciparum in erythrocytes, SYBR Green DNA, 72 h; series mostly up to 28.7 µM
Method in brief: as §1

CP217 = conditions: P. falciparum in erythrocytes, SYBR Green DNA, 72 h; series mostly up to 28.7 µM
Method in brief: as §1

CP238 = conditions: P. falciparum in erythrocytes, SYBR Green DNA, 72 h; series mostly up to 28.7 µM
Method in brief: as §1

CP247 = conditions: P. falciparum in erythrocytes, SYBR Green DNA, 72 h; series mostly up to 28.7 µM
Method in brief: as §1

CP215 = conditions: P. falciparum in erythrocytes, SYBR Green DNA, 72 h
Method in brief: as §1

CP237 = conditions: P. falciparum in erythrocytes, SYBR Green DNA, 72 h
Method in brief: as §1
Potency is read from the fitted curve at half-maximal effect.

Q: What does the source list for `CCCOc1ccc2nc(NC(=O)OC)sc2c1`?
A: Potency (CP192): inactive; Potency (CP194): inactive; Potency (CP201): inactive; Potency (CP203): inactive; Potency (CP211): inactive; Potency (CP217): inactive; Potency (CP238): inactive; Potency (CP247): inactive

Q: What does the source list for `C=CCNC1=C2C[C@@H](C)C[C@H](OC)[C@H](O)[C@@H](C)/C=C(\C)[C@H](OC(N)=O)[C@@H](OC)/C=C\C=C(/C)C(=O)NC(=CC1=O)C2=O`?
A: Potency (CP192): 4.26 µM (active); Potency (CP194): 4.26 µM (active); Potency (CP201): 6.75 µM (active); Potency (CP203): 3.79 µM (active); Potency (CP211): 3.79 µM (active); Potency (CP215): 4.78 µM (active); Potency (CP217): 2 µM (active); Potency (CP237): 1.26 µM (active); Potency (CP238): 1.58 µM (active); Potency (CP247): 2.24 µM (active)

Q: What does the source list for `COC1C(OC(=O)/C=C/C=C/C=C/C=C/C(=O)O)CCC2(CO2)C1C1(C)OC1CC=C(C)C` (stereo not drawn)?
A: Potency (CP194): 0.536 µM (active); Potency (CP201): 7.57 µM (active); Potency (CP203): 2.69 µM (active); Potency (CP211): 0.0379 µM (active); Potency (CP215): 6.01 µM (active)
